Hedgehog inh: Sonic Hedgehog pathway inhibition | Shh-LIGHT2 Gli-luciferase reporter, 30 h | inhibition, % (test concentration not listed) | hit rate 2.1% among 22,000 | AID 2313;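 active = mean inhibition across valid replicates above about 65%, limit read from the data; inconclusive = mean under the limit, yet half or more replicates past it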;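 also: pathway switched on by Shh-conditioned medium diluted 1 in 25 in low serum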
MITF inhib: blocks MITF activity; TRPM1 promoter luciferase, luminescence, 24 h; inhibition, % (no concentration beside the values); hit rate 0.28% among 37,000; AID 2240; in the data active = inhibition above about 85%; inconclusive = no clear call, values can overlap the other calls; inactive = below about 68%;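 also: human melanocyte line stably carrying TRPM1 promoter luciferase reporter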
PD-1 reversal: activators reversing PD-1 mediated T-cell inhibition | primary human CD4 T cells, PD-L1 beads, CellTiter-Glo 96 h | activation, % (no concentration beside the values) | 29,000 tested, under 10 active | AID 2316; call rule not given here;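 also: 0% = median vehicle wells and 100% = positive control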
NOMO-1 viab: STK33 inhibitor candidate reducing NOMO-1 cell viability. NOMO-1 AML viability, CellTiter-Glo luminescence, 72 h. inhibition, % (test concentration not listed). hit rate 7.5% among 37,000. AID 2330; in the data active = inhibition above about 80%; inconclusive = no clear call, values can overlap the other calls
Active calls of the source: *; ? = inconclusive; nt = not tested or not shown. An excerpt weighted towards active compounds, which were near 8.1% of everything screened.

SMILES | Hedgehog inh | MITF inhib | PD-1 reversal | NOMO-1 viab
N#CC1=C(N)OC(C2CC2)=C(C#N)C1c1ccccc1Cl (stereo not given) | 21.5 | -24.1 | -5.8 | 56.5
C[C@H]1CN([C@@H](C)CO)C(=O)c2cccc(NS(C)(=O)=O)c2O[C@H]1CN(C)Cc1ccc(C(=O)Nc2ccccc2N)cc1 | nt | -12.6 | 1.6 | 45.0
O=C(CC1(O)C(=O)Nc2ccc(I)cc21)c1ccccn1 (stereo not given) | nt | 16.2 | nt | 89.9*
C[C@H](CO)N1C[C@H](C)[C@H](CN(C)Cc2ccc(-c3ccccc3)cc2)Oc2c(NC(=O)Nc3ccc(C(F)(F)F)cc3)cccc2C1=O | -68.0 | -8.3 | -2.0 | 82.1*
O=C(Nc1c(Cl)cc(Cl)cc1C(=O)NCc1cccnc1)c1cccc([N+](=O)[O-])c1 | nt | 6.8 | 1.8 | -7.9
C[C@@H]1CN([C@H](C)CO)C(=O)c2cc(NC(=O)Nc3ccc(C(F)(F)F)cc3)ccc2O[C@H]1CN(C)Cc1ccc(C(F)(F)F)cc1 | 3.6 | 15.2 | -10.0 | 114.4*
Cc1ccc(C(O)c2nccc3ccccc23)cc1 (stereo not given) | 23.1 | -8.5 | 2.4 | -1.5
C[C@@H]1CN([C@@H](C)CO)C(=O)c2cc(NC(=O)Nc3ccc(C(F)(F)F)cc3)ccc2O[C@@H]1CN(C)Cc1ccc(-c2ccccc2)cc1 | -10.5 | -3.7 | -4.5 | 126.2*
COc1ccc(CN(C)C[C@@H]2Oc3ccc(NC(=O)Nc4ccccc4)cc3CC(=O)N([C@@H](C)CO)C[C@@H]2C)cc1 | nt | -31.8 | -0.9 | 50.5
N#Cc1c(N)nc(Sc2ccc(Cl)cc2)c(C#N)c1-c1ccccc1 | 52.1 | 9.8 | 0.0 | 101.5*
C/C=C(\C)C(=O)O[C@@H]1C(C)=C2[C@H]3OC(=O)[C@](C)(O)[C@]3(O)[C@H](OC(=O)C(C)CC)C[C@@](C)(OC(C)=O)[C@@H]2[C@H]1OC(=O)CCCCCCC (stereo not given in full) | 99.0* | nt | nt | nt
COc1cc(O)cc(OC)c1OC | ? | 17.2 | nt | 106.9*
O=C(CCN1C(=O)C2C3C=CC(C3)C2C1=O)Oc1cccc2cccnc12 (stereo not given) | nt | 9.1 | -12.6 | 113.3*
Cc1nc(-c2cc(C#N)c(SCCNS(=O)(=O)c3ccc(C(C)(C)C)cc3)nc2C)cs1 | 89.7* | 7.1 | 0.5 | 52.1
CC(=O)c1ccc(NC(=O)CN(C)S(=O)(=O)c2ccc(C)cc2)cc1 | nt | -43.8 | 0.7 | -10.7
Cc1cc(I)cnc1NC(=S)NC(=O)c1ccco1 | nt | -48.5 | 0.4 | 19.2
COc1ccc(S(=O)(=O)N(C)C[C@H]2Oc3c(NC(=O)Nc4ccc(C(F)(F)F)cc4)cccc3C(=O)N([C@@H](C)CO)C[C@H]2C)cc1 | -62.1 | 38.6 | -5.7 | 120.8*
C=C1[C@]2(C)C[C@@H]3C(=C)[C@@]4(C=CC(=O)OC4(C)C)CC[C@@]3(C)[C@]13C(=O)O[C@H](C)[C@]3(O)C2=O | -8.3 | 4.2 | -0.7 | 24.6
COc1ccc(NC(=O)C(C)N(c2cc(C)cc(C)c2)S(C)(=O)=O)c(OC)c1 (stereo not given) | nt | 8.3 | 0.8 | 4.3
COc1ccc(S(=O)(=O)N(C)C[C@@H]2Oc3c(NC(=O)Nc4ccc(F)cc4)cccc3C(=O)N([C@@H](C)CO)C[C@@H]2C)cc1 | 85.6* | 7.1 | -1.2 | 33.3
COC(=O)C1c2c(oc3cc(CO)cc(O)c3c2=O)C=CC1O (stereo not given) | 29.8 | -18.6 | -13.3 | 107.3*
C[C@@H]1CN([C@H](C)CO)C(=O)Cc2cc(NC(=O)Nc3cccc4ccccc34)ccc2O[C@@H]1CN(C)Cc1ccc(Cl)c(Cl)c1 | -6.0 | 4.7 | -0.7 | 115.1*
COC(=O)c1ccccc1NC(=O)CNC(=O)c1ccccc1F | nt | -30.2 | nt | 2.3
O=C(/C=C/c1ccccc1)CC(O)(c1ccccc1)C(F)(F)F (stereo not given) | 36.6 | 41.1 | -36.0 | 121.9*
COc1ccc(CSCC(N)C(=O)O)cc1Br (stereo not given) | nt | -46.4 | 0.3 | 16.7
SMILES | Hedgehog inh | MITF inhib | PD-1 reversal | NOMO-1 viab
C[C@@H]1CCCCO[C@H](CN(C)C(=O)Nc2cccc3ccccc23)[C@@H](C)CN([C@H](C)CO)C(=O)c2cc(NS(=O)(=O)c3ccc(F)cc3)ccc2O1 | 22.0 | 22.1 | -3.8 | 93.8*
C=C1C(=O)O[C@H]2[C@H]1[C@@H](OC(=O)/C(C)=C/C)C(OC(C)=O)/C(C(=O)OC)=C\CC[C@@]1(C)O[C@H]21 (stereo not given in full) | -312.8 | 44.6 | -11.5 | 119.0*
C[C@H]1CN([C@@H](C)CO)C(=O)Cc2cc(N(C)C)ccc2O[C@H]1CN(C)Cc1ccc(C(=O)Nc2ccccc2N)cc1 | nt | 31.3 | -0.6 | 140.9*
O=C(Cn1c2ccccc2n2nc(-c3ccco3)nc12)c1ccccc1 | nt | 19.8 | -2.5 | 21.3
C[C@@H]1CN([C@@H](C)CO)C(=O)Cc2cc(NC(=O)Nc3ccccc3)ccc2O[C@@H]1CN(C)Cc1ccc(C(F)(F)F)cc1 | 24.8 | 3.9 | -1.6 | 119.2*
CC(C)N(C(=O)CSc1nc2ccc(Cl)cc2[nH]1)c1ccccc1 | nt | 8.2 | nt | 3.7
COC(=O)c1ccc(Oc2ccc(Cl)cc2Cl)o1 | 18.1 | -33.2 | 1.3 | 6.4
O=C(CCCCCN1C(=O)c2cccc3cccc(c23)C1=O)NO | 90.6* | 71.2 | -20.3 | 97.2*
NC(=Nc1ccccc1)NC(=O)c1nc(Cl)c(N)nc1N | 12.5 | -84.2 | nt | 119.4*
COC(=O)c1c(-c2c(Cl)cccc2Cl)noc1NC(=O)NCc1ccccc1 | 38.1 | 4.6 | -1.0 | 104.2*
C[C@H](CO)N1C[C@H](C)[C@@H](CN(C)Cc2ccc(C(=O)Nc3ccccc3N)cc2)Oc2c(NC(=O)c3cnccn3)cccc2C1=O | nt | 15.9 | -2.1 | 118.1*
COc1ccc2oc(-c3ccccc3)c(O)c(=O)c2c1 | 2.6 | -76.0 | 1.9 | 21.3
C[C@@H]1CN([C@H](C)CO)C(=O)c2cc(NC(=O)Nc3ccc(F)cc3)ccc2O[C@@H]1CN(C)Cc1ccc(C(F)(F)F)cc1 | nt | 59.0 | -2.1 | ?
COC(=O)c1ccc(C(=O)OC)c(NC(=O)c2cnn3cccnc23)c1 | nt | 4.9 | nt | 34.7
C[C@H]1CN([C@@H](C)CO)C(=O)c2cccc(NC(=O)NC3CCCCC3)c2O[C@@H]1CN(C)C(=O)Nc1ccc(C(F)(F)F)cc1 | 29.7 | 15.0 | -4.6 | 100.0*
O=C(NCc1ccco1)C1CC(c2ccccc2O)=NO1 (stereo not given) | nt | -11.8 | nt | 19.5
O=C(/C=C/c1ccccc1)CC(O)CCc1ccccc1 (stereo not given) | -16.7 | -6.7 | 1.5 | 26.4
C[C@@H]1CN([C@H](C)CO)C(=O)c2cccc(NC(=O)NC3CCCCC3)c2O[C@@H]1CN(C)C(=O)Nc1ccc(C(F)(F)F)cc1 | -1.6 | 38.7 | nt | 67.1
Cc1nn(CC(O)COc2ccc(C(=O)c3ccccc3)cc2)c(C)c1Br (stereo not given) | nt | 17.7 | 0.2 | 4.0
C[C@@H]1CN([C@H](C)CO)C(=O)Cc2cc(NC(=O)C3CCCCC3)ccc2O[C@@H]1CN(C)Cc1ccc(C(=O)Nc2ccccc2N)cc1 | nt | -4.5 | 0.4 | ?
Cc1nn(C(C)(C)C)c(OC(=O)c2ccc(Cl)cc2)c1S(=O)(=O)c1ccccc1 | nt | 30.5 | -3.2 | 121.1*
Cc1ccc2ccc(C(Nc3ccccn3)c3c(F)cccc3Cl)c(O)c2n1 (stereo not given) | nt | 58.2 | -12.2 | 110.0*

Screening results: PubChem, Broad Institute
